Screening data as filed in PubChem.
BAZ2B block – qHTS Assay for Inhibitors of BAZ2B; Bromodomain adjacent to zinc finger domain protein 2B (Homo sapiens), Q9UIF8; AlphaScreen BAZ2B-H3K14Ac peptide displacement; Potency, µM (doses to about 114 µM), for the others: at the highest dose activity change, negative = inhibition, actives largely listed as inhibitors; 4.4% of 360,000 active; AID 504333, 2011; note: potency is the fitted concentration of half-maximal effect; % is set by controls: 0 for no effect and ±100 for the full control effect; nearly all actives have a fitted effect of over 60% in size
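Complex of BAZ2B and biotin-H3K14Ac (50 nM apiece) forms over 30 min at RT, then faces library compounds up to 110 uM for another 30 min; AlphaScreen beads added, 20 min dark incubation, luminescence read.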
G9a inh – qHTS Assay for Inhibitors of Histone Lysine Methyltransferase G9a; Potency, µM (highest dose often 102 µM), inactives show at the top dose activity, negative = inhibition, usual class: inhibitors; Histone-lysine N-methyltransferase EHMT2 (Homo sapiens), Q96KQ7; G9a H3K9 monomethylation, AlphaScreen, 2 h; 8.8% of 350,000 active; note: potency is the fitted concentration of half-maximal effect; % is set by controls: 0 for no effect and ±100 for the full control effect; nearly all actives have a fitted effect of over 75% in size
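AlphaScreen detection with an anti-monomethyl H3K9 antibody quantified product after a 2 h room-temperature reaction containing 500 nM biotinylated H3K9 peptide, 20 µM SAM and 20 nM enzyme, which had been preincubated 15 min with compound.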
JMJD2A Tudor inh – qHTS Assay for Inhibitors of JMJD2A-Tudor Domain; Lysine-specific demethylase 4A (Homo sapiens), O75164; AlphaScreen JMJD2A-Tudor / H3K4me3 peptide binding; Potency, µM (doses to about 114 µM), for inactives: top-dose activity change, negative = inhibition, hits mostly inhibitors; 4.4% of 390,000 active; AID 504339, 2011; note: potency is the fitted concentration of half-maximal effect; % is set by controls: 0 for no effect and ±100 for the full control effect; nearly all actives have a fitted effect of over 50% in size
HP1b binding inh – HTS for Inhibitors of HP1-beta Chromodomain Interactions with Methylated Histone Tails; Chromobox protein homolog 1 (Homo sapiens), P83916; AID 540317, 2011; 0.56% of 390,000 active; Potency, µM (titrated, usually from 114 µM), without a hit: at the highest dose activity change, negative = inhibition, most hits filed as inhibitors; AlphaScreen HP1-beta / biotin-H3K9me3 peptide binding; note: potency is the fitted concentration of half-maximal effect; nearly all actives have a fitted effect of over 70% in size
Target sequence (P83916 whole entry, looked up): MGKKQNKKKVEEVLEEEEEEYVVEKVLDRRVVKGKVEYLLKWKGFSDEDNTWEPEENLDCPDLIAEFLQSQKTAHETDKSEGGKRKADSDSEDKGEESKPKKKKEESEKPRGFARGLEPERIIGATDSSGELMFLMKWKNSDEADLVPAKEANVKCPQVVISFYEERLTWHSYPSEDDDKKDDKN
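Compound inhibition of the preformed complex between 50 nM HP1-beta and 50 nM biotinylated H3K9me3 peptide was read by AlphaScreen. Buffer was PBS pH 7.4 with 0.01% Tween-20. Incubations ran 30 min at room temperature, with 10 ug/mL donor/acceptor beads.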
PLK1 PBD inh – qHTS for Inhibitors of PLK1-PDB (polo-like kinase 1 - polo-box domain): Primary Screen | 2.8% of 360,000 active | Potency, µM, for inactives: max response, negative = inhibition, usual class: inhibitors | AID 720504, 2013 | Serine/threonine-protein kinase PLK1 (Homo sapiens), P53350 | Plk1 PBD binding of FITC phosphopeptide, fluorescence polarization; note: potency is the fitted concentration of half-maximal effect; series mostly up to about 57 µM; % is set by controls: 0 for no effect and ±100 for the full control effect; nearly all actives have a fitted effect of over 65% in size
Target sequence (P53350 whole entry, looked up, the tested form may be a part): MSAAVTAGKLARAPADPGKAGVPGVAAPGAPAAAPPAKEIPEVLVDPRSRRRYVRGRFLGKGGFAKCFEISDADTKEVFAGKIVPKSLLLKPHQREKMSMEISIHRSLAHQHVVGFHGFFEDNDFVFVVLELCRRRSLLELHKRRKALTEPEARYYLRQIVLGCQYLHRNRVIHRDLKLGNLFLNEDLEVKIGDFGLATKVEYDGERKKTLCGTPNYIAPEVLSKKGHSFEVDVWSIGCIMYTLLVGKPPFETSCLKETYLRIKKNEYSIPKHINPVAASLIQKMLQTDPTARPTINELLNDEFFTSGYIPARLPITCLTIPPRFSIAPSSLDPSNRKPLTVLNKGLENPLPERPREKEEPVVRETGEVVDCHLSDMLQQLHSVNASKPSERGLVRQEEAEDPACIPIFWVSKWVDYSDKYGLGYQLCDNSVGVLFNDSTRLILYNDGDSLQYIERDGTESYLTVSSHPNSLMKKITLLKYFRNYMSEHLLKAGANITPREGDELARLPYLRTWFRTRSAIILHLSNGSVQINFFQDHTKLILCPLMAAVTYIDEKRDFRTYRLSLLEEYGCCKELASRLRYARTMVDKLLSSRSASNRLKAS
Sfp inh – qHTS Assay for Inhibitors of Bacillus subtilis Sfp phosphopantetheinyl transferase (PPTase); 4'-phosphopantetheinyl transferase ffp (Bacillus subtilis), Q9F4F7; Biochemical Sfp PPTase activity, qHTS; Potency, µM, without a hit: largest response in the series, negative = inhibition, most hits filed as inhibitors; 3.5% of 310,000 active; AID 1490, 2009;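 note: the enzyme is Sfp with the accession as filed and its product quenches rhodamine fluorescence; potency is the fitted concentration of half-maximal effect; 0% = enzyme reaction without inhibitor and -100% = no enzyme wells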
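Fluorescence-quenching assay with 15 nM Sfp, 5 uM rhodamine-CoA and 12.5 uM BHQ-2-labelled ybbR peptide in pH 7.6 Hepes/MgCl2 buffer. Enzyme was pre-incubated with compound for 15 min at room temperature. Rate was taken from the 30-min fluorescence change (525/598 nm).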
Sfp inh conf – Confirmation qHTS Assay for Inhibitors of Bacillus subtilis Sfp phosphopantetheinyl transferase (PPTase); shares compounds with Sfp inh; Sfp PPTase enzymatic assay, qHTS titration; Potency, µM (titrated, usually from 114 µM), inactives show at the top dose activity change, negative = inhibition, hits mostly inhibitors; 79% of 380 active; AID 2701, 2010;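 note: potency is the fitted concentration of half-maximal effect; plate controls were uninhibited Sfp reaction for no effect and no enzyme control for full effect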
Sfp PPTase gel – Gel-Based Assay for Inhibitors of Bacillus subtilis Sfp phosphopantetheinyl transferase (PPTase); Potency, µM, usual class: inhibitors; purified Sfp, gel-based phosphopantetheinylation read-out; 20% of 210 active; shares compounds with Sfp inh;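 active = potency below 100 µM; inconclusive = dose-dependent response but potency above 100 µM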;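 note: band intensities scaled against SCH202676 control wells before curve fitting; potency is an IC50 for inhibitors of Sfp transfer activity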
Numbers without * were called inactive; i = inactive; ? = inconclusive; · = not tested or not shown; ! = not confirmed by another sample; [ ] = remark or other dose. Rows were chosen to be rich in hits. Some 12% of all compounds tested hit in one or more screens of this group. Unless noted, calls come from the whole dose curve; as a rule, active = well fitted curve in the direction sought with a large enough effect; inconclusive = small, poorly fitted or top-dose-only effect, or another doubt; inactive = no such curve, though single readings can be large; an effect the other way counts as inactive or inconclusive.

SMILES	BAZ2B block	G9a inh	JMJD2A Tudor inh	HP1b binding inh	PLK1 PBD inh	Sfp inh	Sfp inh conf	others
Cc1ccc(-c2nc(N)sc2CC(=O)OCC(=O)N2C(C)CCCC2C)cc1 (stereo unspecified)	?	?	-19%	-9%	-1%	18µM*	37µM*	Sfp PPTase gel=i
CCOc1ccc2nc(SCC(=O)c3ccc(C)s3)sc2c1	24%	?	-2%	79%	-24%	18µM*	?	Sfp PPTase gel=i
CN1CCc2cccc3c2[C@@H]1Cc1ccc(O)c(O)c1-3	35µM*	2µM*	13µM*	?	?	63µM*	59µM*	Sfp PPTase gel=56µM*
Oc1ccc(NCc2cccc(OCc3ccc(F)cc3)c2)cc1	-35%	·	40µM*	?	-11%	16µM*	53µM*	Sfp PPTase gel=?
Clc1cc(Cl)c2nc(N3CCCCC3)sc2c1	141%	?	119%	103%	24µM*	10µM*	47µM*
O=C(NCc1ccco1)c1cc2c(s1)CCCCC2	?	-5%[59 µM]	-29%	8%	-19%	3.5µM*	?
CN1CCN(c2ccc(NC(=O)c3ccc4ccccc4c3)cc2)CC1	?	8%	-22%	9%[57 µM]	-12%	-15%	·
CCOC(=O)c1ccc(NC(=S)N2CCN(CCN=CC3=C(O)CC(C)(C)CC3=O)CC2)cc1	?	·	-11%	7%	-13%	11µM*	18%	Sfp PPTase gel=?
COc1cc2c(cc1OC)CC(=O)N(C)CC2	1%	6%	-3%	17%	0%	19%	·
O=C(NCc1ccc(F)cc1)C(=O)NCC1OCCN1S(=O)(=O)c1cccs1 (stereo unspecified)	2%	11%	-18%	19%	-15%	27%	·
CC(C)(C)c1nnc(N/N=C/c2ccc(Br)cc2)n(N)c1=O	2%	13%[59 µM]	-10%	30%	4%	?	·
CCOC(=O)c1cc(-c2ccco2)nc2c1c(C)nn2CCC#N	-7%	11µM*	-16%	25%	-17%	28µM*	47µM*	Sfp PPTase gel=i
Cc1cccc(N(CC(=O)N/N=C/c2cc([N+](=O)[O-])ccc2Cl)S(C)(=O)=O)c1C	-8%[57.1 µM]	?	?	-13%	-6%	6%	·
Cc1nc(-c2cc(-c3nc(-c4ccc(C(C)(C)C)cc4)no3)no2)cs1	4%	121%	31%	76%	0%	40µM*	15µM*	Sfp PPTase gel=i
O=C(N/C(=C\c1ccco1)C(=O)N1CCCCC1)c1ccc([N+](=O)[O-])cc1	·	·	-9%	34%	-5%	·	·
Cc1ccsc1C(=O)N1CCC1(C)C(=O)NCC(C)(C)C (stereo unspecified)	·	·	·	·	-13%	·	·
CCOC(=O)C1CCCN(C2CC(=O)N(c3ccccc3)C2=O)C1 (stereo unspecified)	2%	·	2%	46%	-3%	1%	·
O=c1c2ccccc2oc2ccc(-c3ccc4[nH]ccc4c3)cc12	·	·	-18%	25%	-8%	·	·
COc1ccccc1C(=O)Nc1ccnn1C1CCN(CCC(C)c2ccc(C)o2)CC1 (stereo unspecified)	-28%	7.1µM*	-34%	-18%	-12%	50µM*	19µM*
Cc1ccc(-c2nc3cnccn3c2Nc2ccccc2)o1	-33%	7.9µM*	?	?	-23%	4.5µM*	3.3µM*
CCOC(=O)c1c(-c2ccc(C)o2)csc1NC(=O)COC(=O)c1cccs1	-3%	10µM*	-16%	33%	-24%	10µM*	21µM*	Sfp PPTase gel=?
COc1ccc(C2=Nn3c(nnc3-c3ccccc3OC)SC2)cc1	·	·	-12%	·	·	·	·
Cc1ccc(Cl)cc1N1CCN(C(=O)c2cnc(N3CCOCC3)c3ccccc23)CC1	-18%	10%[59 µM]	-25%	6%[57 µM]	·	·	·
Cc1noc(C)c1NC(=O)N(C)C[C@@H]1OCc2cnnn2CCCC(=O)N([C@@H](C)CO)C[C@@H]1C	·	·	·	·	-16%	·	·
N#Cc1ccc(OCC(=O)NC2CCCCCC2)cc1	·	·	-1%	11%	-7%	·	·
SMILES	BAZ2B block	G9a inh	JMJD2A Tudor inh	HP1b binding inh	PLK1 PBD inh	Sfp inh	Sfp inh conf	others
Cc1cc2cc(C(c3nnnn3CC3CCCO3)N3CCCc4ccccc43)c(=O)[nH]c2cc1C (stereo unspecified)	-33%	?	?	11%	0%	1.4µM*	19µM*
CC(C)(C)c1ccc(OCCC(=O)NCCc2ccc(S(N)(=O)=O)cc2)cc1	-6%	?	-5%	33%	-13%	20µM*	12%
O=C1C[C@@H](O)[C@@H](O)[C@H]2[C@@H]3C(=O)N(Cc4ccccc4)C(=O)[C@@H]3CC[C@H]12	·	·	·	·	·	5%	·
O=C(CN1C(=O)c2ccccc2C1=O)Oc1ccc(Cl)cc1	31%	36%	10%	62%	-12%	7%	·
CCc1ccc(-n2c(=O)c3cccnc3n2CC(=O)N(CC)c2cccc(C)c2)cc1	95%	42%[59 µM]	90%	142%	·	·	·
CSc1nc(NCc2ccco2)c2sc3nc(C(C)C)c4c(c3c2n1)CC(C)(C)OC4	-3%	?	-20%	8%	-6%	?	·
O=C(O)Cn1ncc2c1-c1ccoc1CC2	?	11µM*	56µM*	18%	-13%	45µM*	?
CCN(CC)CCCNC(=O)CN1N=C(c2ccccc2)CCC1=O	8%	?	-4%	10%	·	·	·
CC/C(O)=C(/C#N)c1nnc2n1CCCCC2	79µM*	?	28µM*	21%	-8%	14µM*	3%	Sfp PPTase gel=i
Cc1ccc(NCc2ccc(O)c3ncccc23)cc1	-25%	5µM*	8.9µM*	?	2.7µM*	3.5µM*	?
O=C(CC(Nc1ccc(Cl)cc1)C(=O)O)c1ccccc1 (stereo unspecified)	-2%	2.2µM*	-9%	30%	-10%	7.1µM*	?	Sfp PPTase gel=?
Cc1ccc(S(=O)(=O)N2CCCC2C(=O)Nc2cc(C)on2)cc1 (stereo unspecified)	17%	4%	-15%	33%	1%	9%	·
COC(=O)c1cc(OC)c(OC)cc1NC(=O)Cc1cccs1	?	·	-16%	30%	-12%	?	·
O=C(CSc1nc2c(cnn2-c2ccc(F)cc2)c(=O)[nH]1)Nc1ccc(Br)cc1	-16%	-28%[59 µM]	?	10%	·	·	·
